Active and inactive are the calls of the source.
Experiments:
[1] = E. coli DRC41 culture turbidity changes, primary screen, E. coli filamentation inducer project, strain DRC41, OD650, 48 h (AID 1152);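 further: E. coli MC1000 strain DRC41 lacking acrAB efflux pump and sulA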; details: E. coli DRC41 (acrAB sulA), higher = more signal, called active from +8 up or from −8 down
[2] = small-molecule binders of probe aLefty1, primary screen, biochemical, small-molecule microarray, 635/667 nm fluorescence (AID 1153); details: higher = more signal;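 further: score merges spot fluorescence with signal-to-noise ratio from the scanned slide images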
[3] = PSAC antagonists in infected red cells, primary screen, cell-based, P. falciparum Indochina, OD700, 1 h (AID 1154); details: P. falciparum Indochina infected RBC osmotic lysis, higher = more signal, called active from +8 up or from −8 down
[4] = PSAC antagonists in infected red cells, primary screen, cell-based, P. falciparum Indochina, OD700, 2 h (AID 1155);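 further: lysis reports solute entry through the parasite surface anion channel PSAC; channel blockers reduce lysis of infected cells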; details: P. falciparum Indochina infected erythrocytes, osmotic lysis OD700; higher = more signal, called active from +8 up or from −8 down
[5] = osmotic lysis modulators in infected erythrocytes, primary screen, PSAC antagonist project, cell-based, P. falciparum Indochina, OD700, 3 h (AID 1156); details: higher = more signal, called active from +8 up or from −8 down
[6] = PSAC antagonists in infected red cells, primary screen, cell-based, P. falciparum Indochina, OD700, 18 h (AID 1157); details: P. falciparum Indochina infected erythrocytes, osmotic lysis OD700, 18 h; higher = more signal, called active from +8 up or from −8 down
[7] = modulators of S6 phosphorylation in cells, primary screen, cell-based, A549, cytoblot, luminescence, serum-stimulated (AID 1158); details: A549 phospho-S6 cytoblot, 5 h, higher = more signal;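 further: serum-stimulated A549 lung adenocarcinoma cells; signal is phosphorylated S6 detected by cytoblot immunostaining with HRP secondary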
[8] = target: NADPH oxidase 2 (Homo sapiens) (UniProt P04839); assay: NOX2-dependent H2O2 signal modulators, primary screen, NOX inhibitor project, cell-based, HEK293-NOX2, PMA-stimulated, Amplex Red fluorescence (AID 1159); details: 45 min, higher = more signal, called active from +8 up or from −8 down; further: test concentration not given here
Chain of NADPH oxidase 2 (Homo sapiens) (P04839 whole entry, looked up): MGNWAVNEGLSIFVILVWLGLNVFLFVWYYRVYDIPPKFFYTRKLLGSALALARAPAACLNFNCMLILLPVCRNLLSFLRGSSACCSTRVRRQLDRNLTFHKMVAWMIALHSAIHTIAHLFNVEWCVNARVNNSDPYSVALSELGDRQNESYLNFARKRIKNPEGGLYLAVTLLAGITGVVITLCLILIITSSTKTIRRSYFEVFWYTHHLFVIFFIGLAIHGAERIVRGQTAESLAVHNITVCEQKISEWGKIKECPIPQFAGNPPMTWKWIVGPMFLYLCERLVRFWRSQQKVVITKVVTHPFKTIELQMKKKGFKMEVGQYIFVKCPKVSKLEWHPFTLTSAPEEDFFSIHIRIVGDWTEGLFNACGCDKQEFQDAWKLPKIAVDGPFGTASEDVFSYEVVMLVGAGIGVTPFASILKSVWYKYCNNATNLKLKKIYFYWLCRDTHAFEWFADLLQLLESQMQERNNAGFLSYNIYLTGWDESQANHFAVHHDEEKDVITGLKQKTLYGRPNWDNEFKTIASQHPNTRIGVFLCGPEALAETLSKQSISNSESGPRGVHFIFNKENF

[9] = target: NADPH oxidase 4 (Homo sapiens) (UniProt Q9NPH5); assay: NOX4-dependent H2O2 signal modulators, primary screen, NOX inhibitor project, cell-based, HEK293-NOX4, tetracycline-induced, Amplex Red fluorescence (AID 1160); details: 45 min, higher = more signal, called active from +8 up or from −8 down
Chain of NADPH oxidase 4 (Homo sapiens) (Q9NPH5 whole entry, looked up): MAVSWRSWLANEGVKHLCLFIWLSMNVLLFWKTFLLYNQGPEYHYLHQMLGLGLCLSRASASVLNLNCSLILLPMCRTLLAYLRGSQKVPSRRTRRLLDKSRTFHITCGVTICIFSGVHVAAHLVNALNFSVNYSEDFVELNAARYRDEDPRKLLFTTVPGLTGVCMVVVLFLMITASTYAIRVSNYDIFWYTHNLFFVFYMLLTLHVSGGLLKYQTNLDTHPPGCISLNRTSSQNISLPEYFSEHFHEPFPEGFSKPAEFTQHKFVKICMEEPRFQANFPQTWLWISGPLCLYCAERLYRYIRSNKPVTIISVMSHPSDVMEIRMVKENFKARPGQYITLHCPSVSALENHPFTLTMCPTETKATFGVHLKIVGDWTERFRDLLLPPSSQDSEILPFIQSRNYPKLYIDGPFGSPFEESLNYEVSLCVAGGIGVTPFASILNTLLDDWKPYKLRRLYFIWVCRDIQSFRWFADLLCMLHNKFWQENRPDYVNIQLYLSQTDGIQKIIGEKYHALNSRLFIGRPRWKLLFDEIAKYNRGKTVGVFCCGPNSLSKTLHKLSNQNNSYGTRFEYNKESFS

[10] = target: NADPH oxidase 5 (Homo sapiens) (UniProt Q96PH1); assay: NOX5-dependent H2O2 signal modulators, primary screen, NOX inhibitor project, cell-based, HEK293-NOX5, Amplex Red fluorescence (AID 1161); details: HEK293-NOX5, ionomycin, 45 min, higher = more signal
Chain of NADPH oxidase 5 (Homo sapiens) (Q96PH1 whole entry, looked up): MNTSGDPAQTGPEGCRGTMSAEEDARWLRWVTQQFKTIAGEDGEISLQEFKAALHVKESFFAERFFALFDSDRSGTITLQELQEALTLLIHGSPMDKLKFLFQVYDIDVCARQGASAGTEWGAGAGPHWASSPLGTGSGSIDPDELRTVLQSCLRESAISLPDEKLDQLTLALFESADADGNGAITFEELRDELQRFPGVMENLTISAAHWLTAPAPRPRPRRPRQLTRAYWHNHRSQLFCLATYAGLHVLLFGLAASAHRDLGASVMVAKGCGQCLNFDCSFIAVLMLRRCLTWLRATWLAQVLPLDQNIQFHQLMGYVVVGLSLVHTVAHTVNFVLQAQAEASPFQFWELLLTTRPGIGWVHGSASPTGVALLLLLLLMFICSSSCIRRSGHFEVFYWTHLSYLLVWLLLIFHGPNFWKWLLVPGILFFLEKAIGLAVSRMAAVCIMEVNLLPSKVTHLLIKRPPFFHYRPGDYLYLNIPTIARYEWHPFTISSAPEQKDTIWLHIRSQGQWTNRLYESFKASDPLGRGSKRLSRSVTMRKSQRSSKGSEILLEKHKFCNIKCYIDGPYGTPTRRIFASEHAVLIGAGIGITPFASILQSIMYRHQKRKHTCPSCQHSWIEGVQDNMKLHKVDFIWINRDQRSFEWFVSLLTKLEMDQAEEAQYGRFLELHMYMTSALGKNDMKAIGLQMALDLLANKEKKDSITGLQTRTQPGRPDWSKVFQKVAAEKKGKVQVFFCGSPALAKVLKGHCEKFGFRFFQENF

[11] = A549 cell viability effects, profiling panel, calcein-AM fluorescence, 48 h, basal (AID 1162); details: higher = more signal; further: test concentration not given here
[12] = adipocyte viability effects, profiling panel, cell-based, 3T3-L1 adipocytes, calcein-AM fluorescence, 48 h, basal (AID 1163); details: 3T3-L1 adipocytes viability, higher = more signal; further: test concentration not given here
[13] = HepG2 cell viability effects, profiling panel, calcein-AM fluorescence, 48 h, basal (AID 1164); details: higher = more signal; further: test concentration not given here
[14] = MM1S cell viability effects, profiling panel, calcein-AM fluorescence, 48 h, basal (AID 1165); details: higher = more signal;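 further: viability of MM1S multiple myeloma cells under basal unstimulated conditions; test concentration not given here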
[15] = basal RPMI8226 viability, no added stimulus, profiling panel, cell-based, calcein-AM fluorescence, 48 h, PK04 Diversity Set (AID 1166); details: RPMI8226 myeloma viability, higher = more signal;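 further: cells grown under basal conditions without added stimulus; test concentration not given here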
[16] = basal HepG2 mitochondrial membrane potential changes, profiling panel, cell-based, JC-1 fluorescence, 24 h, 100 nL compound (AID 1167); details: higher = more signal; further: test concentration not given here
[17] = basal 3T3-L1 adipocyte mitochondrial potential changes, profiling panel, cell-based, JC-1 fluorescence, 3T3-L1 adipocytes, 24 h, 100 nL compound (AID 1168); details: JC-1 mitochondrial fluorescence, higher = more signal, called active from +8 up or from −8 down; further: test concentration not given here
[18] = basal RPMI8226 mitochondrial membrane potential changes, profiling panel, cell-based, JC-1 fluorescence, 24 h, 100 nL compound (AID 1169); details: RPMI8226 myeloma, JC-1 mitochondrial potential fluorescence, higher = more signal; further: test concentration not given here
[19] = basal MM1S mitochondrial membrane potential changes, profiling panel, cell-based, JC-1 fluorescence, 24 h, 100 nL compound (AID 1170); details: higher = more signal; further: test concentration not given here
[20] = A549 lung cancer cell viability effects, profiling panel, resazurin fluorescence, 24 h, PK04 Diversity Set (AID 1171); details: higher = more signal, called active from +8 up or from −8 down; further: test concentration not given here

Structure (SMILES)	z-score [1]	composite z-score [2]	z-score [3]	z-score [4]	z-score [5]	z-score [6]	z-score [7]	z-score [8]	z-score [9]	z-score [10]	z-score [11]	z-score [12]	z-score [13]	z-score [14]	z-score [15]	z-score [16]	z-score [17]	z-score [18]	z-score [19]	z-score [20]
CO[C@H]1COC(=O)CC=C[C@H](C)[C@@H](NS(=O)(=O)c2ccc(C)cc2)COC(=O)CC=C[C@@H]1C	-1.05 (inactive)	-0.194	0.0723 (inactive)	-1.13 (inactive)	0.157 (inactive)	-0.592 (inactive)	5.19	0.0288 (inactive)	0.256 (inactive)	0.622	0.368	0.902	0.605	-0.204	0.15	-0.0318	-1.58 (inactive)	0.0791	-1.17	-0.0226 (inactive)
COC(=O)[C@@]1(Cc2ccccc2)[C@H]2c3cc(C(=O)N4CCCC4)n(Cc4ccccn4)c3C[C@H]2CN1C(=O)c1ccccc1	-1.04 (inactive)	1.27	2.24 (inactive)	0.278 (inactive)	2.27 (inactive)	1.03 (inactive)	0.741	0.401 (inactive)	-1.83 (inactive)	-3.72	-0.935	1.91	-0.924	-0.0789	-1.72	1.06	0.339 (inactive)	-0.16	0.333	-1.53 (inactive)
CC(C)[Si]1(C(C)C)O[C@@H](c2ccccc2)c2cc(C3CC3)nc(-c3ccccc3)c21	-1.02 (inactive)	-0.108	1.27 (inactive)	0.389 (inactive)	-0.0854 (inactive)	-0.0349 (inactive)	0.19	-0.305 (inactive)	0.504 (inactive)	0.0972	-0.447	-0.483	-0.244	-2.2	-1.35	-1.8	-0.092 (inactive)	-0.781	-0.192	1.44 (inactive)
COC(=O)[C@@]1(Cc2ccc(F)cc2)[C@H]2c3cc(C(=O)N(C)C)n(Cc4ccc(OC)c(OC)c4)c3C[C@H]2CN1C(=O)c1ccccc1	-1.19 (inactive)	0.109	0.933 (inactive)	-0.512 (inactive)	0.746 (inactive)	-1.37 (inactive)	2.19	-3.29 (inactive)	-1.97 (inactive)	-4.09	-0.74	0.272	-1.36	-1.13	-2.04	0.594	-0.512 (inactive)	0.0709	-0.7	-0.507 (inactive)
C[C@H]1Cc2c(-c3ccccc3)nc3c(c2CO1)CN(CCOc1ccccc1)CC3	0.503 (inactive)	-0.199	1.65 (inactive)	0.407 (inactive)	0.301 (inactive)	0.0748 (inactive)	0.426	0.17 (inactive)	-0.0187 (inactive)	-0.605	2.68	0.173	1.27	0.785	0.11	0.932	0.281 (inactive)	-0.324	-0.439	-0.31 (inactive)
CCOC(=O)NN=C1C[C@@H](O)[C@@H](O)[C@@H]2[C@@H]3C(=O)N(C(C)(C)C)C(=O)[C@@H]3CC[C@@H]12	-0.0206 (inactive)	-0.0601	0.209 (inactive)	-0.0313 (inactive)	-0.548 (inactive)	0.0353 (inactive)	-0.12	0.5 (inactive)	1.05 (inactive)	0.295	-0.571	-0.0947	-0.394	0.0284	-0.0464	-0.79	-0.911 (inactive)	0.329	0.243	-0.452 (inactive)
C/C=C\[C@@H](NCc1ccccc1Br)[C@@H](O)Cc1ccccc1	-1.43 (inactive)	0.0927	-0.222 (inactive)	-1.35 (inactive)	0.0141 (inactive)	-2.52 (inactive)	0.365	-0.239 (inactive)	-1.49 (inactive)	-2.69	-1.17	1.43	-1.44	-1.53	-3.29	-1.34	0.0182 (inactive)	-0.926	-0.0951	-0.29 (inactive)
COC(=O)[C@@]1(Cc2ccc(OC)cc2)[C@H]2c3cc(C(=O)N4CCCC4)n(Cc4cc(F)c(F)c(F)c4)c3C[C@H]2CN1C(=O)c1ccccc1	-2.13 (inactive)	2.39	1.1 (inactive)	1.07 (inactive)	0.718 (inactive)	0.911 (inactive)	-0.215	1.01 (inactive)	-0.256 (inactive)	0.603	-1.19	-0.0755	-0.521	-1	-3.11	1.31	-1.6 (inactive)	-0.87	-1.2	-1.08 (inactive)
C=C(/C(=C/C[C@H](OC(=O)c1ccncc1)c1ccc(OCCO)cc1)c1cnc2ccccc2c1)C(C)C	-0.592 (inactive)	0.188	18.5 (active)	3.04 (inactive)	1.11 (inactive)	0.724 (inactive)	-0.288	-0.513 (inactive)	-0.346 (inactive)	-0.699	1.31	-0.122	0.0253	-2.75	-0.294	0.92	-0.69 (inactive)	-0.815	-0.0967	0.58 (inactive)
COc1ccc(CCNC(=O)[C@@H]2c3ccccc3C(=O)N(c3ccc(C)cn3)[C@H]2c2ccc(CO)cc2)cc1	0.119 (inactive)	-0.06	2.45 (inactive)	0.478 (inactive)	0.414 (inactive)	0.401 (inactive)	-0.0568	0.0857 (inactive)	-0.882 (inactive)	-2.5	-0.174	0.821	-0.513	-0.243	-0.194	-0.814	-0.195 (inactive)	0.671	0.634	0.689 (inactive)
CC(C)CON=C1C[C@@H](O)[C@@H](O)[C@@H]2[C@@H]3C(=O)N(C[C@@H]4CCCO4)C(=O)[C@@H]3CC[C@H]12	0.165 (inactive)	-0.0559	0.0811 (inactive)	0.449 (inactive)	-0.425 (inactive)	-0.0131 (inactive)	-0.383	0.202 (inactive)	0.313 (inactive)	-0.61	-0.31	-0.528	-0.222	0.12	-0.259	-0.637	-1.27 (inactive)	0.347	0.0335	0.322 (inactive)
CCCNC(=O)OC[C@H]1O[C@H](CCON=CC[C@@H]2C=C[C@H](OC(C)=O)[C@@H](COC(C)=O)O2)C=C[C@@H]1Oc1ccc(OC)cc1	-0.413 (inactive)	-0.145	1.6 (inactive)	0.405 (inactive)	0.126 (inactive)	0.392 (inactive)	-0.397	-1.02 (inactive)	0.143 (inactive)	-1.07	0.51	-0.217	-0.24	-0.516	-1.28	-1.14	-1.12 (inactive)	-0.057	0.306	0.248 (inactive)
CCOC(=O)C[C@H]1[C@H](OC(=O)c2ccc(C(=O)c3ccccc3)cc2)[C@@H](NC(=O)c2ccc(-c3ccccc3)cc2)c2cc(OCCCO)ccc2N1C(=O)c1ccc2ccccc2n1	2.25 (inactive)	-0.118	5.21 (inactive)	0.485 (inactive)	0.464 (inactive)	0.407 (inactive)	0.756	-1.46 (inactive)	0.424 (inactive)	0.216	1.03	1.44	1.35	0.598	1.08	1.92	1.98 (inactive)	0.611	-1.18	0.336 (inactive)
COCC1=C2[C@@H](CCc3ccccc3)OB(O)C[C@@H]2n2c(=O)n(-c3ccccc3)c(=O)n2C1	-0.144 (inactive)	-0.0816	1.88 (inactive)	-0.256 (inactive)	-0.698 (inactive)	-0.235 (inactive)	0.214	-0.421 (inactive)	-2.2 (inactive)	-1.48	-0.0316	-0.174	0.602	-0.0123	-0.412	-1.83	0.619 (inactive)	0.164	0.368	-0.566 (inactive)
C[C@@H]1CCC2C(=O)N(Cc3ccccc3)C[C@@H](O)CN2[C@H]1c1ccc(Br)cc1 (stereo not given in full)	-0.732 (inactive)	-0.0573	0.167 (inactive)	-0.875 (inactive)	-0.75 (inactive)	-0.567 (inactive)	0.805	0.615 (inactive)	-0.146 (inactive)	-0.836	0.247	0.13	0.229	0.314	0.447	0.687	0.303 (inactive)	-0.878	1.35	0.269 (inactive)
CCOC(=O)CCN1C(=O)[C@H]2[C@H]3[C@H](O)[C@H](O)CC(=O)[C@H]3CC[C@H]2C1=O	-1.98 (inactive)	-0.0984	-0.062 (inactive)	-0.426 (inactive)	-0.451 (inactive)	-1.42 (inactive)	1.11	-0.513 (inactive)	0.947 (inactive)	-0.00675	-0.439	1.43	0.0368	-0.904	-0.122	-0.103	-0.237 (inactive)	0.0295	-1.28	-0.125 (inactive)
O=C1[C@H]2[C@H]3[C@H](O)[C@H](O)CC(=NOC[C@@H](O)COCc4ccco4)[C@H]3CC[C@H]2C(=O)N1C1CCCCC1	-0.708 (inactive)	0.0245	1.6 (inactive)	-1.23 (inactive)	0.786 (inactive)	-2.32 (inactive)	0.988	-2.55 (inactive)	-0.583 (inactive)	-1.66	-1.03	0.979	0.187	0.29	-1.01	-0.322	-0.236 (inactive)	-1.02	-0.611	-0.381 (inactive)
